Sampled rows, rich in hits. Any-hit rate of the full collection: about 0.65%.
Vc quorum ag – inducers of Vibrio cholerae quorum light production without autoinducers, primary screen, BH1578 luxS cqsA deficient, single point. V. cholerae BH1578 lux reporter, luminescence, 6 h. activation, % at 18.7 µM. 350,000 compounds, 0.16% hits. AID 588436, 2011; in the data active = activation mostly above about 9.7%, no sharp cut-off; inconclusive = no clear call, values can overlap the other calls; inactive = mostly below about 3.7%
UGM FP inh – M. tuberculosis UGM enzyme inhibitors, primary screen, biochemical, fluorescence polarization, single point | UDP-galactopyranose mutase (Mycobacterium tuberculosis (strain ATCC 25618 / H37Rv)), … | purified UGM, fluorescence polarization probe displacement | inhibition, % at 10 µM | 320,000 compounds, 0.06% hits | AID 504406, 2011; in the data active = inhibition above about 10%, passing the limit was not always enough; inconclusive = no clear call, values can overlap the other calls
PrP 5UTR inh – inhibition of PrP 5' UTR reporter expression; cell-based PrP 5' UTR mRNA reporter, plate reader; inhibition, % (test concentration not listed); 340,000 compounds, 0.35% hits; AID 488862, 2010; in the data active = inhibition above about 52%; also: 0 = median of the neutral control wells
Yp Topo-I inh – Yersinia pestis topoisomerase I inhibitors, primary screen, biochemical, cleavage product accumulation, plate reader, single point. 360,000 compounds, 0.064% hits. AID 504884, 2011. DNA topoisomerase I (Yersinia pestis CO92). Y. pestis Topo-I cleavage product accumulation. activity, % at 10 µM; in the data active = activity above about 50%, passing the limit was not always enough; inconclusive = no clear call, values can overlap the other calls
TcdB inh – TcdB glycohydrolase inhibitors, primary screen, biochemical, single point, plate reader | TcdB glycohydrolase enzymatic assay | inhibition, % at 9.99 µM | 350,000 compounds, 0.24% hits; in the data active = inhibition above about 10%
PrP UTR cherry – prion 5' UTR mRNA inhibition, cherry-pick retest; 1,100 compounds, 48% hits; shares compounds with PrP 5UTR inh; inhibition, % at 2.5 µM; cell-based prion protein 5' UTR reporter, plate reader; in the data active = inhibition above about 54%; inconclusive = no clear call, values can overlap the other calls
Numbers without * were called inactive.

`CC(C)CCN(C(=S)Nc1cccc(F)c1)C1CCN(C(C)C)CC1` gave Vc quorum ag -1.4, UGM FP inh 0.3, PrP 5UTR inh 79.2*, Yp Topo-I inh -13.8, TcdB inh 1.5 and PrP UTR cherry -18.6.
Screening COc1ccc(CC2C(=O)NC(C)C(=O)N(C)C3C(=O)N(C)C(Cc4ccc(O)c(c4)Oc4ccc(cc4)C3O)C(=O)NC(C)C(=O)NC(C)C(=O)N2C)cc1 (stereo not given) returned Vc quorum ag -5.6, PrP 5UTR inh 53.4*, Yp Topo-I inh 19.8, TcdB inh 0.8 and PrP UTR cherry 40.6.
CCN(CC)c1ccc(-c2nn3c(-c4n[nH]c5c4CCC5)nnc3s2)cc1 was read as Vc quorum ag -2.2, UGM FP inh -0.4, PrP 5UTR inh 74.3*, Yp Topo-I inh -2.7 and PrP UTR cherry 84.2*.
Screening Cc1ccc(C2(SCC(N)C(=O)O)c3ccccc3-c3ccccc32)cc1 (stereo not given) returned Vc quorum ag inactive, PrP 5UTR inh 88.9*, Yp Topo-I inh 4.5, TcdB inh 2.7 and PrP UTR cherry -9.5.
`CNc1c2cccc(C)c2nc2c(C(=O)NCCN(C)C)cccc12` gave Vc quorum ag inactive, PrP 5UTR inh 96.3*, Yp Topo-I inh -49.6, TcdB inh 2.6 and PrP UTR cherry 95.6*.
Screening COc1cc2cc(C(=O)N3CC(COS(C)(=O)=O)c4ccc(O)cc43)[nH]c2c(OC)c1OC (stereo not given) returned Vc quorum ag -5.6, PrP 5UTR inh 96.5*, Yp Topo-I inh -4.3 and PrP UTR cherry 97.5*.
Screening COc1cccc(NC(=O)C[C@H]2CC[C@H]3[C@H](COc4ccc(NC(C)=O)cc4C(=O)N3C)O2)c1 returned TcdB inh 0.2.
`COc1ccc(N2Cc3ccc(OC)c(OC)c3C2=O)cc1` gave Vc quorum ag inactive, UGM FP inh 0.3, PrP 5UTR inh -62.2, Yp Topo-I inh -9.3 and TcdB inh 1.2.
`COc1ccc(NC(=O)C(=O)NCC(c2ccco2)N2CCc3ccccc32)cc1` (stereo not given) gave Vc quorum ag -0.6, UGM FP inh 0.0, PrP 5UTR inh 53.0*, Yp Topo-I inh -3.7 and PrP UTR cherry 79.9*.
Screening COCc1cn(CC[C@@H]2CC[C@@H](NC(=O)c3ccccc3)[C@H](CO)O2)nn1 returned TcdB inh -0.4.
Screening C[C@H]1CN([C@@H](C)CO)S(=O)(=O)c2ccc(-c3ccc(C(=O)N(C)C)cc3)cc2O[C@@H]1CN(C)Cc1ccccc1C(=O)O returned TcdB inh 0.3.
Screening COc1cccc2c1C(=O)c1c(O)c3c(c(O)c1C2=O)C[C@@](O)(C(=O)CO)C[C@@H]3O[C@H]1C[C@H](N)[C@@H](O)[C@H](C)O1 returned Vc quorum ag -2.8, UGM FP inh 37.6*, PrP 5UTR inh 74.7*, Yp Topo-I inh -10.7 and PrP UTR cherry 87.4*.
COc1cccc(-c2cc3onc(-c4ccccc4)c3c(=O)n2C)c1 was read as Vc quorum ag -0.3, UGM FP inh 1.5, PrP 5UTR inh -1.9, Yp Topo-I inh 16.2 and TcdB inh 1.7.
Screening CCN(CC)c1ccc2cc(-c3nc4ccccc4[nH]3)c(=O)oc2c1 returned Vc quorum ag inactive, UGM FP inh 30.8*, PrP 5UTR inh 58.1*, Yp Topo-I inh -6.6 and PrP UTR cherry 65.5*.
Screening O=C([C@H]1[C@H](CO)[C@H]2Cn3c(ccc(C4=CCCC4)c3=O)[C@@H]1N2Cc1nccs1)N1CCCCC1 returned TcdB inh -1.2.
CCOc1ccc(/C=C2/SC(=S)N(CCC(=O)Nc3ccc(C(=O)O)cc3)C2=O)cc1 was read as Vc quorum ag inactive, UGM FP inh 1.5, PrP 5UTR inh -22.6, Yp Topo-I inh 13.4 and TcdB inh -1.1.
`Cc1cccc(Oc2ncnc(N)c2[N+](=O)[O-])c1C` gave Vc quorum ag inactive, UGM FP inh -0.6, PrP 5UTR inh -9.9, Yp Topo-I inh -5.5 and TcdB inh -0.2.
Screening Cc1nc(N)nc(N)c1-c1ccc(Cl)c(Cl)c1 returned PrP 5UTR inh 57.7*, Yp Topo-I inh -1.7, TcdB inh 0.3 and PrP UTR cherry 9.2.
For COc1ccc(C(=O)Nc2nc3ccccc3s2)c(OC)c1 the results were Vc quorum ag -0.3, UGM FP inh 0.3, PrP 5UTR inh 94.5*, Yp Topo-I inh 0.5, TcdB inh 1.0 and PrP UTR cherry 94.9*.
C[C@@H]1CN([C@H](C)CO)C(=O)c2cc(NC(=O)Nc3cccc4ccccc34)ccc2O[C@@H](C)CCCCO[C@@H]1CN(C)S(=O)(=O)c1ccc(F)cc1 was read as TcdB inh -0.3.
COc1ccc(Oc2nccc(-c3ccc(F)cc3)c2C#N)cc1 was read as Vc quorum ag 4.5, UGM FP inh -0.1, PrP 5UTR inh 76.4*, Yp Topo-I inh 4.8 and PrP UTR cherry -47.2.
`COc1ccc(/C=C2\SC(=O)N(CCCC(=O)Nc3cc(Cl)ccc3C(=O)O)C2=O)cc1` gave UGM FP inh 1.1, PrP 5UTR inh 91.7*, Yp Topo-I inh 12.5, TcdB inh 1.2 and PrP UTR cherry 83.1*.
`Cc1cc(C=C2C(=O)N(C)C(=O)N(C)C2=O)c(C)n1-c1ccccc1` gave Vc quorum ag -0.1, UGM FP inh 0.4, PrP 5UTR inh -4.1 and Yp Topo-I inh -2.1.
CCC1CN2CCc3cc(OC)c(OC)cc3C2CC1CC1NCCc2c1[nH]c1ccc(O)cc21 (stereo not given) was read as Vc quorum ag -5.6, PrP 5UTR inh 82.4*, Yp Topo-I inh -18.7, TcdB inh 3.8 and PrP UTR cherry 87.0*.
Screening CCCC1=Nc2cc(C(=O)NCCCOC(C)C)ccc2Sc2ccccc21 returned Vc quorum ag inactive, UGM FP inh -1.6, PrP 5UTR inh -8.8 and Yp Topo-I inh 3.6.
`CCOc1ccc(NC(=O)c2cc3c(C)nc4ccccc4c3o2)cc1` gave Vc quorum ag -0.1, UGM FP inh -0.9, PrP 5UTR inh 61.8*, Yp Topo-I inh 10.1, TcdB inh 0.2 and PrP UTR cherry 13.6.
Screening CN1c2ccc(C3=CCCCC3)cc2[C@H]2[C@H](CCN2S(=O)(=O)c2ccccc2F)[C@@H]1CO returned TcdB inh -0.2.
`O=C(Nc1cccc(F)c1)N1C[C@@H]2[C@H](c3ccccc31)[C@@H](CO)N2C(=O)c1cccnc1` gave TcdB inh 0.4.
C=C1C(=O)O[C@@H]2C[C@@H](C)[C@@H]3C=CC(=O)[C@@]3(C)[C@@H](OC(=O)CC(=O)O[C@H]3[C@@H]4C(=C)C(=O)O[C@@H]4C[C@@H](C)[C@@H]4C=CC(=O)[C@]43C)[C@H]12 was read as Vc quorum ag -0.8, UGM FP inh 3.7, PrP 5UTR inh 95.0*, Yp Topo-I inh 4.1, TcdB inh 0.4 and PrP UTR cherry 97.7*.
For C[C@@H]1CN([C@H](C)CO)C(=O)c2cc(NC(=O)Nc3ccccc3)ccc2O[C@H]1CN(C)C the results were TcdB inh 0.4.
`CCN1C=CC(=C2C(=O)c3ccccc3C2=O)C=C1` gave Vc quorum ag inactive, UGM FP inh 0.2, PrP 5UTR inh 87.8*, Yp Topo-I inh 1.6 and PrP UTR cherry 90.7*.
